NCOA2 inhibitor – human SRC2 (NCOA2) inhibition. Q15596. HEK293 GAL4-SRC2 luciferase reporter, luminescence. inhibition, % at 9 µM. hit rate 0.17% among 370,000;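 active = inhibition above the mean inhibition of all tested compounds plus 3 SD, set per campaign, cut at about 52% in these data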;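 also: 0% = DMSO treated cells and 100% = cells given Gossypol at 36 µM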
Gli-Sufu antag – antagonists of Gli-Sufu signaling. inhibition, % at 5 µM. hit rate 0.74% among 340,000. Sufu-KO-LIGHT fibroblasts, Gli luciferase reporter luminescence;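 active = inhibition above about 55%, limit read from the data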;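 also: 0% = DMSO-treated cells and 100% = wells with medium but no cells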
NR5A2 inv ag – NR5A2 inverse agonism in reporter assay | inhibition, % at 3.6 µM | HEK293T StAR-luciferase reporter, LRH-1 transfected, 24 h | O00482 | hit rate 0.13% among 360,000;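 active = inhibition above the mean inhibition of all tested compounds plus 3 SD, cut at about 73% in these data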;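 also: 0% = DMSO wells and 100% = reporter-only cells lacking LRH-1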
SRC3 inh – inhibitors of human steroid receptor coactivator 3 (SRC3). Q9Y6Q9. HEK293 GAL4-SRC3 luciferase reporter, luminescence. inhibition, % at 3.6 µM. hit rate 0.17% among 360,000. AID 588352;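 active = inhibition above a per-campaign cutoff, the mean of all compounds plus 3 SD, cut at about 60% in these data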;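 also: 0% = DMSO-treated cells and 100% = gossypol-treated cells at 36 µM; higher means less SRC3-driven luciferase light from the GAL4 reporter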
Shn3 inh set2 – Schnurri-3 reporter inhibition in Clone20 osteoblasts; Clone20 osteoblast Shn3 3'UTR firefly luciferase, 24 h; inhibition, % at 12.5 µM; hit rate 0.52% among 360,000;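 active = mean inhibition of at least 75% with every replicate also reaching 75%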;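 also: 0% = median of neutral control wells and 100% = pilot-screen positive control compound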
NCOA1 inh – human NCOA1 inhibition; AID 588354; HEK293 GAL4-SRC1 luciferase reporter, luminescence; hit rate 0.12% among 360,000; Q15788; inhibition, % at 3.6 µM;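 active = inhibition above the campaign mean plus 3 SD, with each screening campaign given its own cutoff, cut at about 60% in these data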;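 also: 0% = DMSO treated cells and 100% = gossypol at 36 µM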
Gli antag conf – confirmation of Gli-SUFU pathway antagonists; shares compounds with Gli-Sufu antag; Sufu-KO-LIGHT cells, Gli luciferase reporter, luminescence; inhibition, % at 5 µM; hit rate 40% among 2,500; AID 602428;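 active = mean inhibition at 5 µM reaching about 45%, limit read from the data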;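 also: plate controls were DMSO-treated cells for no effect and wells lacking cells for full effect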
SufuKO cytotox – cytotoxicity counter-screen for Gli-SUFU antagonists; shares compounds with Gli-Sufu antag; AID 651994; hit rate 32% among 2,500; Sufu-KO-LIGHT cells cytotoxicity, ATP luminescence; cytotoxicity, % at 5 µM;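 active = mean cytotoxicity at 5 µM above about 25%, limit read from the data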;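 also: cells exposed to compound overnight for roughly 16 to 18 hours; plate controls were DMSO wells with cells for no effect and medium without cells for full effect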
Wnt3a cs – counter-screen for Gli-SUFU antagonists: Wnt3a reporter inhibition; shares compounds with Gli-Sufu antag; Wnt-LIGHT cells, Wnt3a-driven luciferase reporter, luminescence; inhibition, % at 6.25 µM; hit rate 20% among 2,500;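 active = mean inhibition above about 25%, limit read from the data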
* hit, by the source's call; · = no result given. This is a sample that favours compounds with a hit; in the whole collection about 1.1% have one here.

SMILES	NCOA2 inhibitor	Gli-Sufu antag	NR5A2 inv ag	SRC3 inh	Shn3 inh set2	NCOA1 inh	Gli antag conf	SufuKO cytotox	Wnt3a cs
COC(=O)c1sc(N)c(C(=O)OC)c1CSc1nnc(-c2ccccc2Cl)n1C	-3	3	13	-10	4	-26	·	·	·
CC(=O)c1ccc(N2CCN(c3ccc(C(F)(F)F)cn3)CC2)cc1	8	52	-18	19	61	-15	52*	11	-58
CC[n+]1c(/C=C/N(C)c2ccccc2)oc2ccc(F)cc21	-9	82*	14	18	76	17	84*	26*	70*
CCOC(=O)Cn1c(COc2ccccc2OC)[n+](C)c2ccccc21	-26	52	-3	12	13	-6	18	14	18
COc1cccc(-c2cc(C(F)(F)F)n3nc(N)nc3n2)c1	-19	78*	4	14	2	1	29	12	-15
Cc1cc(C(=O)CSc2nnc3ccccn23)c(C)n1-c1ccccc1	46	54	58	66*	79	59	65*	40*	96*
COC(=O)[C@]12C[C@H](CC(=O)NCc3cccs3)C(=O)N(Cc3ccccc3)C1=C[C@H](COCc1ccccc1)O[C@@H]2C	1	·	·	·	·	·	·	·	·
COc1cc(C(=O)Oc2ccccc2/C=N/NC(=O)c2ccc(Cl)cc2)cc(OC)c1OC	-7	54	-43	13	41	-18	29	24	-161
Cc1ccc(C(=O)CN2C(=O)c3ccccc3S2(=O)=O)cc1	68*	78*	13	63*	55	48	87*	26*	95*
O=C1CCN(CCc2ccccc2)CCN1[C@H](CSc1ccccc1)Cc1ccccc1	-3	62*	6	4	59	0	27	23	-12
CC(=O)c1c(C)[nH]c(C(=O)OCC(=O)Nc2ccc(C)cc2[N+](=O)[O-])c1C	29	77*	31	33	79	5	80*	27*	28*
CCCCn1c2c(c(=N)c3c1CCC3)CCC2	16	8	45	28	69	30	·	·	·
COc1ccc(CCNC(=O)c2cc3ccccn3n2)cc1	19	·	·	·	·	·	·	·	·
COc1ccc(CNCC(C)NCc2ccc(OC)c(OC)c2)cc1OC (stereo unspecified)	-2	61*	1	-7	2	4	7	25	-28
O=C(Nc1cc(N2CCCCC2)ncn1)c1ccccc1	-40	72*	-47	-35	-41	-37	77*	5	-72
CCCOc1ccc(-c2cc(C(C)=O)c3n(c2=O)CCC3)cc1	-3	·	·	·	·	·	·	·	·
CCCCCCCCCCOC(=O)C[N+](C)(C)C/C=C(/C)Cl	10	63*	18	16	63	5	69*	27*	35*
CCCNC(=O)CCn1nc(-c2ccc(Cl)cc2)c2ccccc2c1=O	8	5	16	17	7	5	·	·	·
O=C(/C=C/c1ccc(OCc2ccccc2)c(OCc2ccccc2)c1)c1cccnc1	21	53	27	27	89*	3	25	15	-20
COC(=O)[C@]12C[C@H](CC(=O)N3CCN(C(=O)C4CC4)CC3)C(=O)N(CCc3ccc(OC)c(OC)c3)C1=C[C@H](COCc1ccccc1)O[C@@H]2C	4	·	·	·	·	·	·	·	·
CCOC(=O)CSc1c(-c2cccs2)[nH]c2ccccc12	-32	52	10	16	16	-4	65*	4	14
CCOC(=O)C1CCCN(S(=O)(=O)c2ccc(S(=O)(=O)N(CC)CC)cc2)C1 (stereo unspecified)	17	78*	43	26	85	7	74*	32*	9
CC(C)NC(=O)CN1C(=O)c2ccccc2S1(=O)=O	-23	5	-14	14	-26	4	·	·	·
COc1ccc(Cn2c(C)nc3ccc([N+](=O)[O-])cc3c2=O)cc1	4	61*	10	-2	25	1	32	24	-11
COC(=O)[C@H]1C[C@@]2(C)c3ccccc3N(S(=O)(=O)c3ccccc3)[C@H]2N1	23	·	·	·	·	·	·	·	·
SMILES	NCOA2 inhibitor	Gli-Sufu antag	NR5A2 inv ag	SRC3 inh	Shn3 inh set2	NCOA1 inh	Gli antag conf	SufuKO cytotox	Wnt3a cs
Cc1ccc(NS(=O)(=O)c2ccc(-c3ccc(=O)[nH]n3)o2)cc1Cl	5	54	28	5	-12	5	9	-4	5
C=C(C)CSc1nc2sc3c(c2c(=O)n1C1CCCCC1)CCN(C)C3	-2	58*	3	7	63	-110	47*	25*	-7
O=S(=O)(NCCc1ccccc1)c1ccc(F)cc1	9	52	-25	-6	-10	-4	36	25	-13
COc1ccc(C(CC(=O)c2ccccc2)CC(=O)c2ccccc2)cc1	-5	-7	2	16	-12	2	·	·	·
O=C(N/N=C\c1cc(Cl)ccc1O)c1ccc(S(=O)(=O)N2CCCCC2)cc1	-1	73*	-3	27	91*	12	78*	37*	61*
CC(C)CN1C(=O)C[C@@]2(C(=O)N(C)c3ccc(NS(=O)(=O)C4CC4)cc32)C1c1ccccc1 (stereo partly specified)	11	·	·	·	·	·	·	·	·
N#CCc1ccc(OC[C@@H](O)CN2CCC(C(O)(c3ccccc3)c3ccccc3)CC2)cc1	-4	·	·	·	·	·	·	·	·
CN1/C(=C\C=[N+](C)c2ccccc2)C(C)(C)c2ccccc21	15	85*	6	11	13	4	·	·	·
O=[N+]([O-])c1ccc(O)c(/C=N/Nc2nn[nH]n2)c1	7	6	17	-22	-9	14	·	·	·
